Measurements: PubChem BioAssay AID588350 (The Scripps Research Institute Molecular Screening Center, 2011)
Among all 1,900 compounds or so, about 1,200 (63%) were called active.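 Rule for the calls: active = mean activation above the mean of solvent-only control wells plus 3 SD (cut at about 22% in these data); inactive = the rest.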 So high a share suggests a set chosen from earlier hits. Only a sample is shown.

Test: GAA30 FXN promoter activators, confirmation, counter-screen for GAA850 frataxin promoter activator project, cell-based, luminescence, HEK293, lucGAA30, triplicate (AID 588350);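 note: counterscreen of GAA850 promoter hits where activity marks nonselective or luminescence artifacts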
Conditions: HEK293 lucGAA30 FXN promoter luciferase, 24 h; at 6 µM; active compounds read high; DMSO = 0%, 5 µM ipriflavone = 100%

| Compound | activation |
| --- | --- |
| CCCCn1c(SCC(=O)NCCc2ccc(OC)c(OC)c2)nc2c1c(=O)n(C)c(=O)n2C | 26.9% (active) |
| COC(=O)c1ccc(CSc2nc3ccccc3c(=O)n2-c2cccc(OC)c2)o1 | 19.9% (inactive) |
| COc1cc(C#Cc2ccc3cc(CCCO)oc(=O)c3c2)cc(OC)c1 | 7.14% (inactive) |
| CC1(C(=O)N/N=C/c2cc3c(cc2Br)OCO3)CC1(Br)Br (stereo not drawn) | 30.7% (active) |
| O=C(Nc1nnc(S(=O)(=O)N2CCCCCC2)s1)c1cccc(Br)c1 | 31.3% (active) |
| CN(C)CCNC(=O)c1ccc(Cl)c2cc3ccccc3nc12 | -3.95% (inactive) |
| Cc1ccc(-n2c(C)cc(/C=C(\C#N)C(=O)NCC3CCCO3)c2C)cc1 (stereo not drawn) | 110% (active) |
| CC(C)(C)C(=O)c1cnc(Nc2ccccc2)s1 | 126% (active) |
| Cc1ccc(C2Nc3cccc4cccc(c34)N2)cc1 | 24.8% (active) |
| Cc1ccccc1Nc1c([N+](=O)[O-])ccc2nonc12 | 29.2% (active) |
| Cc1cc(OCc2cc(C(=O)NCc3cc(C(C)C)no3)no2)cc(C)c1Cl | 110% (active) |
| COc1ccccc1N1CCN(C(=O)c2cc(-c3ccc(Br)cc3)on2)CC1 | -9.05% (inactive) |
| CNc1nc(Nc2ccc(C)c(Cl)c2)nc(N)c1[N+](=O)[O-] | 159% (active) |
| COC(=O)[C@@]1(C)[C@H]2C(=O)N(Cc3ccccc3)C(=O)[C@H]2[C@H]2CN=C(SCC3CC3)N21 | 29.2% (active) |
| CC[C@]1(C(=O)OC)[C@H]2C(=O)N(Cc3ccccc3)C(=O)[C@H]2[C@H]2CN=C(SCc3ccc(C#N)cc3)N21 | 23.6% (active) |
| CN(C(=O)c1cc2c(=O)n3ccccc3nc2s1)C1CCCCC1 | 116% (active) |
| CN(C)[C@@H]1C(=O)C(C(N)=O)=C(O)[C@@]2(O)C(=O)C3=C(O)c4c(O)ccc(Cl)c4[C@@H](O)[C@H]3C[C@@H]12 | 25.7% (active) |
| O=C(CC1NCCc2ccccc21)Nc1cccc(Cl)c1 (stereo not drawn) | 69% (active) |
| Cc1nc(-c2ccc(F)cc2)c(CC(=O)Nc2cc(S(=O)(=O)N3CCCCC3)ccc2C)s1 | 16.7% (inactive) |
| CC1(C(=O)NCc2cccc3ccccc23)CCN1Cc1ccc(-c2ccccc2)o1 (stereo not drawn) | 24.2% (active) |
| COc1ccc(-c2csc(Cc3nc(O)cs3)n2)cc1 | -53.3% (inactive) |
| Cc1c(-c2ccccc2)nc(N)c(C#N)c1-c1cccs1 | 23.3% (active) |
| N#CCSc1nc2ccccc2c(=O)n1-c1ccccc1 | 16.1% (inactive) |
| CC[C@@]12C(=O)N(c3ccccc3)C(=O)N1[C@H](c1ccc(Br)cc1)[C@@H]1C(=O)N(C(C)(C)C)C(=O)[C@@H]12 | 21.7% (inactive) |
| c1ccc(-c2cc(-c3ccccc3)[nH]n2)cc1 | 129% (active) |

| Compound | activation |
| --- | --- |
| Cc1cc(C)nc(S/C=C/C(=O)c2ccccc2)n1 | -58.6% (inactive) |
| O=C(NCc1ccco1)c1ccc(Cn2c(=O)c3sccc3n(Cc3ccc(F)cc3)c2=O)cc1 | 24.6% (active) |
| CCOC(=O)c1cc2cc(C)ccc2[nH]1 | 74.2% (active) |
| O=c1[nH]cnc2c1c(-c1ccccc1)cn2-c1ccc(F)cc1 | 11.4% (inactive) |
| Fc1ccccc1/C=N/Nc1cc(N2CCCCC2)ncn1 | 118% (active) |
| CCN(C[C@H]1N[C@@](CC)(C(=O)OC)[C@H]2C(=O)N(Cc3ccccc3)C(=O)[C@@H]12)S(=O)(=O)c1ccc(C(F)(F)F)cc1 | 22.6% (active) |
| O=C(NC1CCCC1)c1cc(-c2ccccc2)on1 | 161% (active) |
| CC1(Cc2cccc(C#N)c2)C(=O)Nc2ccc(-c3cccc(C(F)(F)F)c3)cc21 (stereo not drawn) | 10.6% (inactive) |
| CN(C)C(=S)N=c1ssc(=S)n1Cc1ccco1 | 12.5% (inactive) |
| COc1ccc(/C=C/C(=O)Nc2ccc(C34CC5CC(CC(O)(C5)C3)C4)cc2)cc1OC | 64.1% (active) |
| O=C(CSc1cccc2cccnc12)N/N=C/c1cccnc1 | -15.3% (inactive) |
| Cc1ccc(NC(=O)c2sc3nc(N)c(C#N)cc3c2N)cc1 | 61.2% (active) |
| COc1ccc(NC(=O)CSc2nc(SC)ns2)c(OC)c1 | 119% (active) |
| C=C1c2c(Cl)ccc(O)c2C(O)=C2C(=O)[C@]3(O)C(O)=C(C(N)=O)C(=O)[C@@H](N(C)C)[C@@H]3[C@@H](O)C12 (stereo partly drawn) | 18.7% (inactive) |
| Fc1ccc2nc(N3CCCCC3)sc2c1 | 95.9% (active) |
| O=C1[C@H]2[C@@H](c3ccc(F)cc3)N3C(=O)N(c4ccc(C(F)(F)F)cc4)C(=O)[C@@]3(Cc3ccccc3)[C@H]2C(=O)N1C1CCCCC1 | 26.3% (active) |
| CCCCc1ccc(NC(=S)N2CCCC(CO)C2)cc1 (stereo not drawn) | 102% (active) |
| Cc1cc(C(=O)N/N=C\C(Br)=C\c2ccccc2)c(C)o1 | 58.9% (active) |
| CCOC(=O)c1cc2c(=O)n3ccccc3nc2n(CC(C)C)c1=NC(=O)c1c(-c2c(F)cccc2Cl)noc1C | -0.82% (inactive) |
| O=C(Nc1ccc2c(c1)OCCO2)c1cnccn1 | 87.7% (active) |
| O=C(NCCCn1ccnc1)c1cc(-c2ccccc2)on1 | 204% (active) |
| N#Cc1c(N)nc2c3c(sc(=N)c2c1N)NC(=O)CC3c1ccccc1Cl (stereo not drawn) | 25.4% (active) |
| CCc1ccc(N(C(=O)c2csnn2)C(C(=O)NC2CCCCC2)c2ccncc2)cc1 (stereo not drawn) | 26.5% (active) |
| CSc1nc(N)c(C#N)c(-c2ccccc2Cl)c1C#N | 25.8% (active) |
| CCCCCOc1ccc(CSC2=NCCN2)cc1[N+](=O)[O-] | 79.1% (active) |

| Compound | activation |
| --- | --- |
| COc1cc(/C=N/Nc2nc3ccccc3s2)ccc1O | 124% (active) |
| CC[C@]1(C(=O)OC)[C@H]2C(=O)N(Cc3ccccc3)C(=O)[C@H]2[C@H]2CN=C(SCc3ccccc3)N21 | 15.5% (inactive) |
| O=C(COc1ccc(Cl)cc1Cl)NCCCNC(=O)c1cnccn1 | 11.8% (inactive) |
| COc1ccc(N(CCC#N)S(=O)(=O)c2ccc(Cl)cc2)cc1 | 11.8% (inactive) |
| CC(C)CCC(C)NC(=O)c1ccc2nccnc2c1 (stereo not drawn) | 77% (active) |
| Cc1ccc2cc(/C=N/Nc3ccc(C(=O)O)cc3)c(Cl)nc2c1 | 109% (active) |
| CCCCNC(=O)N(O)C1N(/N=C/c2ccccc2O)C(=S)SC1(C)C (stereo not drawn) | 26.7% (active) |
| CCOc1ccc(N2C(=O)CC(N(CCc3ccc(OC)c(OC)c3)C(=S)Nc3ccccc3)C2=O)cc1 (stereo not drawn) | -9.82% (inactive) |
| CC(Sc1nc2c([nH]c3ccccc32)c(=O)n1C)c1ccccc1 (stereo not drawn) | 22.8% (active) |
| O=c1oc2ccccc2cc1-c1csc(Nc2ccc(O)cc2)n1 | 148% (active) |
| Cc1ccc(-c2c3c(=O)n(C)c(=O)n(C)c3cn2-n2cnnc2)cc1 | -0.74% (inactive) |
| CCC1(CC)Cc2ccccc2-c2nc(CCl)[nH]c(=O)c21 | -4.18% (inactive) |
| CC(C)c1ccc(NS(=O)(=O)c2cn(C)c(=O)n(C)c2=O)cc1 | 13.1% (inactive) |
| Cc1ccc(-c2nc3ccccc3[nH]c2=O)cc1 | 101% (active) |
| COc1ccc(-n2cc(-c3ccccc3)c3c(=S)nc[nH]c32)cc1 | 15.8% (inactive) |
| COc1ccc(C2Nc3ccccc3C(=O)N2c2ccc(Cl)cc2)cc1Cn1cc([N+](=O)[O-])cn1 (stereo not drawn) | 92.3% (active) |
| CCOc1ccc(Nc2oc(Cc3ccccc3)nc2C#N)cc1 | 58.9% (active) |
| COCCn1c(=NC(=O)c2ccccc2[N+](=O)[O-])sc2cc(S(C)(=O)=O)ccc21 | 51.5% (active) |
| Cc1cc(=O)oc(C)c1C(=O)NCc1ccc(F)cc1 | 14.5% (inactive) |
| COc1ccc(Cl)cc1NC(=O)CN(C)C(=O)CCCc1c[nH]c2ccccc12 | 16.9% (inactive) |
| CN1C(=O)/C(=C\c2cc(Br)cs2)c2ccccc21 | 102% (active) |
| O=C1N=C(N2CCCC2)S/C1=C\c1cccc(Br)c1 | 60.8% (active) |
| COc1cccc(Nc2nc(N)c([N+](=O)[O-])c(NCc3ccco3)n2)c1 | 42% (active) |
| CC(C)c1cc(C(=O)N/N=C/C(Br)=C/c2ccccc2)n[nH]1 | -1.66% (inactive) |
| Oc1ccccc1-c1cc(-c2ccc(Cl)cc2)n[nH]1 | 124% (active) |

| Compound | activation |
| --- | --- |
| O=C(N/N=C/C=C/c1ccco1)c1cccs1 | 82.6% (active) |
| CN(C)S(=O)(=O)c1ccc2oc(SCC(=O)Nc3ccccc3F)nc2c1 | 127% (active) |
| Cn1c(=O)n(C)c2cc(S(=O)(=O)N3CCCc4ccccc43)ccc21 | 1.6% (inactive) |
| COc1ccccc1C1=Nc2cccc3cccc(c23)N1 | 15.9% (inactive) |
| Nc1ccc(C(=O)Nc2ccccc2N)cc1 | 54.8% (active) |
| CCCNC(=O)c1c(Cl)cnn1-c1ccc(C)cc1 | 108% (active) |
| O=C(CN(c1cc(C(F)(F)F)ccc1Cl)S(=O)(=O)c1ccccc1)NCc1cccnc1 | 20.5% (inactive) |
| COc1ccc(-c2csc(Nc3ccc(O)cc3)n2)cc1 | 107% (active) |
| Cc1ccc(C(=O)NNc2ncnc3ccccc23)cc1 | 79.1% (active) |
| O=[N+]([O-])c1ccc(C=Nc2ccc(Cl)cc2Cl)s1 | -6.04% (inactive) |
| CCC(=O)NC(=Nc1nc2ccccc2s1)NC(=O)CC | 129% (active) |
| O=C1[C@H]2[C@@H](c3ccc(Cl)cc3)N3C(=O)N(c4cccc(F)c4)C(=O)[C@@]3(Cc3ccccc3)[C@H]2C(=O)N1C1CCCCC1 | 16.9% (inactive) |
| Cc1nnc(Sc2nc3c(c(=O)[nH]c(=O)n3C)n2Cc2ccccc2)s1 | 12.3% (inactive) |
| CC1CCc2sc3nc(N4CCN(CCO)CC4)n4ncnc4c3c2C1 (stereo not drawn) | 61.1% (active) |
| CC(C)(C)c1ccc(C(=O)NCc2ccco2)cc1 | 102% (active) |
| N#CC1=C(SCc2ccc(C#N)cc2)N=C(N)C(c2nc(-c3ccccc3)cs2)C12CCCCC2 (stereo not drawn) | 2.61% (inactive) |
| CC(C)(C)N1C(=O)[C@H]2[C@@H](c3ccc(Br)cc3)N3C(=O)N(c4cccc(Cl)c4)C(=O)[C@@]3(C)[C@H]2C1=O | 20.4% (inactive) |
| C[C@@]12C(=O)N(c3cccc(Br)c3)C(=O)N1[C@H](c1ccc(Cl)cc1)[C@@H]1C(=O)N(C3CCCCC3)C(=O)[C@@H]12 | 0.25% (inactive) |
| Cc1noc(C)c1-c1ccc2ncnc(NC(C)c3ccco3)c2c1 (stereo not drawn) | 40.9% (active) |
| COc1ccc2[nH]c(=O)c(CN(Cc3nnnn3CCc3ccccc3)CC3CCCO3)cc2c1 (stereo not drawn) | -9.61% (inactive) |
| Cc1cc(C)n2nc(CNS(=O)(=O)c3c(F)c(F)c(F)c(F)c3F)nc2n1 | 21.4% (inactive) |
| Cn1c(CCN2CCCCCC2)nc2cc(NC(=O)Nc3ccccc3)ccc21 | 122% (active) |
| COc1ccc(-c2nnc(SCC(=O)c3cccs3)o2)c(OC)c1 | 88.6% (active) |
